Source: PubChem (National Center for Advancing Translational Sciences (NCATS))
PKM2 act = increases activity of human pyruvate kinase M2. purified PKM2, Kinase-Glo ATP luminescence, activation; response scale: 0% is enzyme alone, no compound. Potency, µM (top dose mostly 57.5 µM), without a hit: at the top dose activation, actives largely listed as activators. hit rate 0.34% among 260,000. AID 1631; further: on the % scale 0 is the no-effect control and ±100 the full control effect; nearly all actives have a fitted effect of over 55% in size
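Purified hPK-M2 (>95%) run at intermediate activity with 0.1 mM ADP and 0.5 mM PEP in 50 mM imidazole pH 7.2, KCl, MgCl2; 1 h room temperature. ATP formed read by Kinase-Glo luminescence; normalized to uninhibited and no-enzyme controls.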
Rango complex inh = inhibitors of Rango-importin beta complex formation; Q14974; Rango CFP/YFP FRET sensor + importin beta, 45 min; Potency, µM (series often up to 92.2 µM), for the others: at the top dose inhibition of complex formation; hit rate 0.031% among 340,000; AID 540263; calls by dose curve;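 further: 0% = DMSO wells and 100% = buffer wells lacking importin beta; nearly all actives have a fitted effect of over 15% in size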
Target sequence (Q14974 whole entry, looked up): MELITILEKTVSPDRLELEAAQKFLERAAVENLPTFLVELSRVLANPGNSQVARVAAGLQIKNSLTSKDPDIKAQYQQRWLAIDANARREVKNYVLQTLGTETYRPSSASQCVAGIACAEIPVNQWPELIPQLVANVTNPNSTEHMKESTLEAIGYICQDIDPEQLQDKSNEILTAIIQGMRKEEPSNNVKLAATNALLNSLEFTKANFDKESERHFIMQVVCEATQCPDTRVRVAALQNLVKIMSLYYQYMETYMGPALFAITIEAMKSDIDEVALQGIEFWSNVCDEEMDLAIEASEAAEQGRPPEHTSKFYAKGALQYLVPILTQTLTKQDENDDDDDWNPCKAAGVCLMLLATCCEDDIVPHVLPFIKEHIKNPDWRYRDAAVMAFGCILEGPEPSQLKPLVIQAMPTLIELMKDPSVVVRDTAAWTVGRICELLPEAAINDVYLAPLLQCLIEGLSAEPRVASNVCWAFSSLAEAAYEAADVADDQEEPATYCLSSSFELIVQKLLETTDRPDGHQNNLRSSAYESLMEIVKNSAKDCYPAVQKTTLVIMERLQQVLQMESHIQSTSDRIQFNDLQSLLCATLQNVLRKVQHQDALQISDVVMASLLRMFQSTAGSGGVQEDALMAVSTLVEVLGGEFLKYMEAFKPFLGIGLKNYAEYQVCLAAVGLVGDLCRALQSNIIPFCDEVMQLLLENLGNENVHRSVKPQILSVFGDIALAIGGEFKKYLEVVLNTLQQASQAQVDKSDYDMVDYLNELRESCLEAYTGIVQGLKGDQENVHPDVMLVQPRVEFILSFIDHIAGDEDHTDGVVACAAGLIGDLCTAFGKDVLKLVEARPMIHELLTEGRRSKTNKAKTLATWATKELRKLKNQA
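Inhibition scored from the CFP 486 nm/YFP 530 nm FRET ratio 45 min after adding 0.125 microM importin beta to 50 nM Rango biosensor preincubated 5 min with compound (room temperature, PBS with DTT, Tween-20, BSA). No-importin wells as positive control.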
PGK inhibitor = T. brucei PGK inhibition | P07378 | PGK/GAPDH coupled, Kinase-Glo luminescence, 60 min | Potency, µM (top dose mostly 57.5 µM), for the others: at the highest dose activity change, negative = inhibition, hits mostly inhibitors | hit rate 0.043% among 380,000; further: on the % scale 0 is the no-effect control and ±100 the full control effect; nearly all actives have a fitted effect of over 60% in size
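Recombinant glycosomal PGK reaction used 1,3-bisphosphoglycerate generated in-well by GAPDH (100nM final) in 100mM TEA pH 7.6, 5mM MgCl2, 0.01% Tween-20. After 60 minutes at room temperature, ATP was read by Kinase-Glo Plus luminescence end-point.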
ELG1 DNA repair = blocks ELG1-dependent DNA repair in HEK293T cells. HEK293T ELG1-luciferase reporter, luminescence, 16 h; DNA damage induced by 5-fluorouridine. Potency, µM (series often up to 46.1 µM), for the others: at the highest dose activity change, negative = inhibition, actives largely listed as inhibitors. hit rate 2.3% among 330,000; further: on the % scale 0 is the no-effect control and ±100 the full control effect; nearly all actives have a fitted effect of over 55% in size
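In this reporter screen, reduction of luminescence relative to DMSO vehicle indicated activity. Compounds and 5-fluorouridine were added together to 2,000 cells per well, incubated for 16 hr at 37 °C, then developed with ONE-Glo.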
Tb PFK inh = T. brucei PFK enzyme inhibition | Potency, µM (doses to about 57.5 µM), for the others: at the top dose activity, negative = inhibition, actives largely listed as inhibitors | hit rate 0.17% among 330,000 | T. brucei PFK, ADP-Glo luminescence;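 further: 0% = uninhibited 1x PFK enzyme wells and -100% = no-enzyme wells; nearly all actives have a fitted effect of over 60% in size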
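1.25 nM PFK with 0.5 mM F6P and 0.1 mM ATP in 0.1 M TEA pH 8.0, 5 mM MgCl2, incubated 45 min at room temperature; ADP measured by ADP-Glo luminescence; compounds titrated up to 57 uM.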
Rango release inh = inhibition of RanGTP-driven Rango-importin beta dissociation; O95149+P62826; Biochemical FRET Rango-importin beta, RanGTP-induced dissociation; Potency, µM (series often up to 46.1 µM), without a hit: top-dose activity change, negative = inhibition; hit rate 0.071% among 340,000; calls by dose curve; further: % of control where 0% means no effect; nearly all actives have a fitted effect of over 45% in size
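Compounds sat 5 min at room temperature with 0.1 uM Rango biosensor plus 0.25 uM importin beta, then FRET pre-read. RanGTP-RCC1 (0.6 uM Ran, 2mM GTP, 0.2 uM RCC1) added for 45 min, and the CFP/YFP post-read measured blocked complex dissociation.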
The depositor's hits bear a star; i = inactive; ? = inconclusive; . = no result given. Most compounds without a hit are left out; they make up all but 2.4% or so of the library. Unless noted, the call rests on the fitted dose curve; in most records, active means well fitted curve in the direction sought with a large enough effect; inconclusive means small, poorly fitted or top-dose-only effect, or another doubt; inactive means no such curve, though single readings can be large; an effect the other way counts as inactive or inconclusive. Potency means the concentration at half of the fitted maximal effect.

SMILES | PKM2 act | Rango complex inh | PGK inhibitor | ELG1 DNA repair | Tb PFK inh | Rango release inh
O=C(NN=C1CCCCC1)c1ccccc1-n1cccc1 | 1% | 3% | -7% | ? | -2% | -9%
CN(C(=O)COC(=O)c1cccc(S(=O)(=O)N2CCCCCC2)c1)c1ccccc1 | . | . | -3% | . | . | .
CCN(C(=O)CCc1nc(-c2ccc(OC)cc2)no1)c1cc(OC)ccc1OC | -25% | 2% | -10% | 16µM* | -6% | 5%
COc1cc(C(=O)Nc2ccccn2)cc(OC)c1OC | -1% | 5% | 6% | 5% | 22% | 2%
COC(=O)/C(=C\c1ccc2c(c1)c1ccccc1n2C)NC(=O)c1ccccc1 | 1% | ? | -3% | 21µM* | -1% | -12%
CCOc1ccc(CCNC(=O)Nc2cccc(OC)c2)cc1OCC | . | 0% | -16% | -19% | -1% | 1%
Cc1cccc2nc(CSc3nnnn3-c3ccccc3)cn12 | 20% | -2% | -4% | -1% | 2% | -3%
COC(=O)[C@@]1(C)[C@H]2C(=O)N(C)C(=O)[C@H]2[C@H]2CN=C(SCc3ccc(Cl)cc3)N21 | . | 1% | -2% | 14% | -4% | 12%
Cc1nn(Cc2ccc(Cl)cc2)c(C)c1NC(=O)c1c(-c2ccccc2)noc1C | -4% | 0% | -10% | 13µM* | -6% | 18%
O=C(CCCc1c[nH]c2ccccc12)N1CCN(S(=O)(=O)c2cccs2)CC1 | 1.6µM* | -4% | -3% | ? | 0% | -14%
CCC1CCCCN1C(=O)CSc1nc2c([nH]c3ccccc32)c(=O)n1-c1ccc(OC)cc1 (stereo not given) | . | . | -9% | . | . | .
Cc1ccc(C(C)C)c(OCC(=O)Nc2ccc3c(c2)nc(CN2CCCC2)n3C)c1 | -6% | -2% | 0% | 13µM* | -6% | -4%
N#Cc1c(N)nc(SCc2ccccn2)c(C#N)c1-c1cccs1 | ? | 3% | 0% | 15µM* | 6% | -14%
Cc1ccc(N(CC(=O)NC2CCCCC2)C(=O)CNC(=O)c2ccco2)cc1F | . | -1% | 0% | 12% | 3% | 11%
CCOc1ccc2oc(C(=O)N(C)CCc3ccc(OC)c(OC)c3)c(C)c2c1 | . | -2% | i | 18µM* | -11% | -1%
COc1cccc(N2CCN(C(=O)c3cc(-c4ccccc4)nc4c3cnn4C(C)C)CC2)c1 | . | -4% | 4% | 12µM* | 5% | -3%
COc1ccc(C(=O)Nc2ccc(NC(=O)c3ccccc3)cc2)cc1S(=O)(=O)N1CCOCC1 | . | 0% | -7% | -22% | 3% | -5%
CN(CC(=O)Nc1ccccc1N1CCOCC1)S(=O)(=O)c1ccc(Cl)cc1 | 1% | 0% | -1% | 26µM* | 0% | -2%
CC(=O)Nc1ccc(Nc2nc(C(F)(F)F)nc3c2nnn3Cc2ccccc2Cl)cc1 | -3% | -9% | -13% | ? | -3% | -3%
Cc1nn(Cc2ccc(F)cc2)c2sc(C(=O)Nc3ccc(N4CCOCC4)cc3N3CCOCC3)cc12 | 0% | -3% | -5% | 18µM* | -1% | 7%
CC1(C)CC2(CC(c3ccccc3F)c3ccc(O)c(O)c3O2)NC(=S)N1 (stereo not given) | 2.8µM* | -3% | 4% | 8% | -17% | 3%
COc1cccc(-c2nnc3sc(C4CCCCC4)nn23)c1 | -7% | 1% | -7% | 4.6µM* | 0% | 2%
CC[C@]12c3[nH]c4ccc(Cl)cc4c3CCN1C(=O)[C@@H](CC(=O)NCCC1=CCCCC1)C[C@@H]2C(=O)N1CCN(C(=O)c2ccco2)CC1 | . | -4% | i | 16µM* | 1% | -10%
NNC(=O)c1ccc(CN2C(=O)c3cccc4cccc2c34)cc1 | 5% | ? | -6% | 9% | -2% | 18µM*
COC(=O)C1=C(CN2CCc3ccccc32)NC(=O)NC1c1cc(C)ccc1C (stereo not given) | 7% | 1% | i | 13µM* | -14% | -1%
SMILES | PKM2 act | Rango complex inh | PGK inhibitor | ELG1 DNA repair | Tb PFK inh | Rango release inh
Cc1ccc(-n2ncc3c(NCCc4ccccc4)ncnc32)cc1 | . | . | 9% | . | . | .
COc1ccc(C)c2sc(N3CCN(C(=O)c4ccco4)CC3)nc12 | . | . | i | . | . | .
COc1cccc(C2=NOC(C(=O)Nc3cc(C)nn3-c3ccccc3)C2)c1OC (stereo not given) | -4% | -2% | i | 23µM* | -1% | -10%
CC(C)Cc1nc2oc3c(N4CCN(CCO)CC4)ncnc3c2c2c1CCCC2 | 2% | -3% | -10% | ? | -2% | 0%
C[C@H](CO)N1C[C@H](C)[C@@H](CN(C)C(=O)Nc2ccccc2)Oc2c(NC(=O)Nc3ccc(C(F)(F)F)cc3)cccc2C1=O | . | -2% | -1% | ? | 2% | 3%
CC(NC(=O)COC(=O)c1ccccc1O)C1CC2CCC1C2 (stereo not given) | . | 6% | -3% | 0% | 0% | 1%
O=C(Nc1ccc(Cl)cc1)c1nc[nH]c1C(=O)Nc1ccccc1F | . | . | -2% | . | . | .
Cc1c(CC(=O)N2CCN(C(=O)C3COc4ccccc4O3)CC2)c(=O)oc2cc(O)ccc12 (stereo not given) | 0% | ? | -4% | 0.73µM* | 2% | ?
O=C(CS(=O)(=O)c1ccc(Cl)cc1)N1CCN(c2ccccc2)CC1 | . | . | -3% | . | . | .
CC(C)CC1NC(=O)N(CC(=O)Nc2ccc3c(c2)OCCO3)C1=O (stereo not given) | . | 2% | -2% | 6% | -1% | -3%
CN(C)S(=O)(=O)N1CCC(Oc2ccc(C(=O)N3C[C@H]4CC[C@H]3C4)cc2)CC1 | . | -2% | i | 13µM* | 2% | 1%
CCN(CC)S(=O)(=O)c1ccc(C)c(NC(=O)COc2ccc3c(C)cc(=O)oc3c2)c1 | -1% | 2% | -7% | ? | 7% | 1%
Cc1cc(C)nc(N/N=C/c2ccccc2OCc2cccc(Br)c2)n1 | -4% | 1% | -9% | 21µM* | -2% | -7%
CC(C)n1c(SCC(=O)Nc2ccccc2)nc2c1c(=O)n(C)c(=O)n2C | 14µM* | 0% | i | -22% | -5% | 0%
CSc1ccc(NC(=O)N2CC=C(n3c(=O)[nH]c4ccccc43)CC2)cc1 | 4% | 0% | i | 23µM* | -2% | -9%
Cc1nc(NC(=O)c2ccccc2)sc1-c1csc(NCCc2ccccc2)n1 | -18% | ? | 0% | ? | -2% | -13%
CC(C)n1c(SCC(=O)Nc2ccccc2)nc2c1c(=O)[nH]c(=O)n2C | 8.9µM* | -1% | 0% | 4% | -9% | 18%
CCCn1c(SCC(=O)Nc2cccc(S(=O)(=O)N(C)C)c2)nc2ccccc2c1=O | 9% | -1% | -9% | 23µM* | 0% | -1%
Cc1ccc(-n2ncc3c(N4CCCC4)ncnc32)c(C)c1 | 25µM* | 0% | i | 1% | -6% | 1%
O=C(N/N=C(\Cc1ncc[nH]1)c1ccccc1)c1cccnc1 | -3% | 2% | 1% | 9.2µM* | 2% | -1%
